In the supplement of paper PMC13380429:

Test system: Vero E6 infected with SARS-CoV-2
Experiment: inhibition of SARS-CoV-2 cytopathic effect; higher = more antiviral protection, active = above 15
Details: 48 h

Measured: inhibition of SARS-CoV-2 cytopathic effect

COc1cc(OC)c(C(=O)CCCCN2CCC3(CC2)NC(=O)NC3=O)cc1NS(=O)(=O)c1ccc(C(F)(F)F)cc1
inactive: 1 nM 0.4% | 8.33 nM 0.2% | 100 nM -0.19% | 833.33 nM 0.81% | 10000 nM 0.94%

COc1cc(Nc2c(C#N)cnc3cc(OCCCN4CCN(C)CC4)c(OC)cc23)c(Cl)cc1Cl [bosutinib]
inactive: 1 nM 0.33% | 8.33 nM -1.8% | 100 nM -1.97% | 833.33 nM -8.27% | 10000 nM -7.97%

C/N=C(/NC#N)NCCSCc1csc(NC(=N)N)n1 [tiotidine]
inactive: 1 nM -3.61% | 8.33 nM -1.47% | 100 nM -1.51% | 833.33 nM -3.05% | 10000 nM -1.02%

O=C(Nc1ccc(C(F)(F)F)cn1)N1CCN(c2ncccc2C(F)(F)F)CC1
inactive: 1 nM -2.83% | 8.33 nM 0.93% | 100 nM 1.25% | 833.33 nM 1.49% | 10000 nM -0.71%

NC1=N[C@@]2(c3cc(NC(=O)c4ccc(F)cn4)ccc3F)COC[C@H]2CS1
inactive: 1 nM -3.54% | 8.33 nM -0.32% | 100 nM -4.37% | 833.33 nM -2.3% | 10000 nM -4.47%

CCOC(=O)c1ccc(OC(=O)CCCCCNC(=N)N)cc1 [gabexate]
inactive: 1 nM -0.03% | 8.33 nM -1.96% | 100 nM 1.38% | 833.33 nM 3.6% | 10000 nM 3.31%

Cc1ncc([N+](=O)[O-])n1CCO [metronidazole]
inactive: 1 nM 1.71% | 8.33 nM -0.45% | 100 nM 1.81% | 833.33 nM 0.19% | 10000 nM -1.16%

CCC(=O)OCC(=O)[C@@]1(OC(=O)CC)[C@@H](C)C[C@H]2[C@@H]3CCC4=CC(=O)C=C[C@]4(C)[C@@]3(Cl)[C@@H](O)C[C@@]21C [beclomethasone-dipropionate]
inactive: 1 nM -9.44% | 8.33 nM -9.23% | 100 nM -11.4% | 833.33 nM -9.54% | 10000 nM -6.97%

Cc1nc(C)c(-c2ccc(C3CCC(CC(=O)O)CC3)cc2)nc1C(N)=O (stereo not given)
inactive: 1 nM 5.02% | 8.33 nM 2.17% | 100 nM 0.91% | 833.33 nM 3.12% | 10000 nM -3.42%

Cc1[nH]c(=O)c(C#N)cc1-c1ccc2nccn2c1 [olprinone]
inactive: 1 nM -2.15% | 8.33 nM 1.36% | 100 nM 0.52% | 833.33 nM 0.56% | 10000 nM -0.84%

N=C(N)NC(=O)c1cnccn1 [pyrazinoylguanidine]
inactive: 1 nM 0.04% | 8.33 nM -6.78% | 100 nM -2.28% | 833.33 nM -5.59% | 10000 nM -0.5%

NCC1OC(C23CC4CC(CC(C4)C2)C3)Cc2c1ccc(O)c2O (stereo not given)
inactive: 1 nM 0.67% | 8.33 nM 0.56% | 100 nM 2.31% | 833.33 nM 1.57% | 10000 nM -6.39%

CC12CCC(C(=O)N(CCCCN3CCN(c4ccccn4)CC3)C1=O)C2(C)C (stereo not given) [piricapiron]
inactive: 1 nM -2.91% | 8.33 nM -0.34% | 100 nM -1.87% | 833.33 nM 0.95% | 10000 nM 1.64%

Fc1ccc(C(OCCN2CCN(CCCc3ccccc3)CC2)c2ccc(F)cc2)cc1 [vanoxerine]
inactive: 1 nM -2.38% | 8.33 nM -0.72% | 100 nM 2.06% | 833.33 nM -3.95% | 10000 nM -11.6%

O=S(=O)(Cc1ccccc1)Nc1ccc(-c2ccc3c(cnn3-c3ccc(F)cc3)c2)c(C(F)(F)F)c1
inactive: 1 nM 0.84% | 8.33 nM 1.44% | 100 nM -0.94% | 833.33 nM 2.01% | 10000 nM -3.81%

COc1ccc(CCC(=O)Nc2nc3ccc(Cl)cc3s2)cc1OC
inactive: 1 nM -2.56% | 8.33 nM -3.14% | 100 nM -2.66% | 833.33 nM 0.12% | 10000 nM 0.38%

Cc1ncc(C[n+]2csc(CCOP(=O)(O)OP(=O)(O)O)c2C)c(N)n1 [thiamine-pyrophosphate]
inactive: 1 nM 2.5% | 8.33 nM 1.37% | 100 nM -0.57% | 833.33 nM 2.37% | 10000 nM 0.01%

CC(OC(=O)OC1CCCCC1)OC(=O)C1=C(CSc2nnnn2CCN(C)C)CS[C@@H]2[C@H](NC(=O)Cc3csc(N)n3)C(=O)N12 (stereo not given in full) [cefotiam-cilexetil]
inactive: 1 nM -0.8% | 8.33 nM 0.27% | 100 nM 0.74% | 833.33 nM 0.5% | 10000 nM -0.94%

CC(C)(N)C(=O)N[C@H](COCc1ccccc1)C(=O)N1CCC2(CC1)CN(S(C)(=O)=O)c1ccccc12 [ibutamoren]
inactive: 1 nM 1.85% | 8.33 nM 2.84% | 100 nM 0.93% | 833.33 nM 4.99% | 10000 nM 2.99%

CN(C)CCCOc1nn(Cc2ccccc2)c2ccccc12 [benzydamine]
inactive: 1 nM 1.21% | 8.33 nM 2.44% | 100 nM 2.33% | 833.33 nM 0.09% | 10000 nM -0.14%

CC1(C)OC2(C)C(O)CC1CC2O (stereo not given) [epomediol]
inactive: 1 nM 7.71% | 8.33 nM 1.77% | 100 nM 4.4% | 833.33 nM 1.92% | 10000 nM 3.17%

O=C(O)c1ccc2[nH]cc(CCCCN3CC=C(c4ccccc4)CC3)c2c1 [carmoxirole]
inactive: 1 nM 1.76% | 8.33 nM 1.65% | 100 nM -1.21% | 833.33 nM 0.28% | 10000 nM 0.69%

COC(=O)C1=C(C)NC(C)=C(C(=O)OCCSc2ccccc2)[C@@H]1C
inactive: 1 nM -2.31% | 8.33 nM -3.84% | 100 nM -2.77% | 833.33 nM -0.76% | 10000 nM 3.1%

O=C(O)c1cc(/N=N/c2ccc(O)c(C(=O)O)c2)ccc1O [olsalazine]
inactive: 1 nM 1.15% | 8.33 nM 2.03% | 100 nM 0.75% | 833.33 nM 2.78% | 10000 nM 1.21%

Cc1[nH]c(/C=C2\C(=O)Nc3ccc(S(=O)(=O)N(C)c4cccc(Cl)c4)cc32)c(C)c1C(=O)N1CCN(C)CC1
inactive: 1 nM 2.2% | 8.33 nM 0.76% | 100 nM -0.49% | 833.33 nM 0.96% | 10000 nM -1.88%

C[C@H](CCC(=O)NCCS(=O)(=O)O)[C@H]1CC[C@H]2[C@@H]3[C@H](O)C[C@@H]4C[C@H](O)CC[C@]4(C)[C@H]3C[C@H](O)[C@]12C [taurocholate]
inactive: 1 nM -8.93% | 8.33 nM -4.1% | 100 nM -6.72% | 833.33 nM -7.82% | 10000 nM -8.38%

COc1ccc(-c2cc(=O)c3c(OC)c(OC)c(OC)c(OC)c3o2)cc1 [tangeritin]
inactive: 1 nM 2.13% | 8.33 nM 0.56% | 100 nM -0.23% | 833.33 nM 0.3% | 10000 nM -0.52%

O=S(=O)(O)CCS [mesna]
inactive: 1 nM 2.64% | 8.33 nM 4.29% | 100 nM 1.16% | 833.33 nM 5.57% | 10000 nM 0.95%

CC(C)[C@H](N)C(=O)OCCOCn1cnc2c(=O)nc(N)[nH]c21 [valaciclovir]
inactive: 1 nM 0.01% | 8.33 nM 0.27% | 100 nM 1.58% | 833.33 nM 0.1% | 10000 nM -2.93%

CCCCc1nc2cc(/C=C/C(=O)NO)ccc2n1CCN(CC)CC
inactive: 1 nM 2.32% | 8.33 nM -0.4% | 100 nM -5.57% | 833.33 nM -20.5% | 10000 nM -27.9%

C/C1=C/C[C@@H](/C(C)=C/c2csc(C)n2)OC(=O)C[C@H](O)C(C)(C)C(=O)[C@H](C)[C@@H](O)[C@@H](C)CCC1 [epothilone-D]
inactive: 1 nM 2.13% | 8.33 nM -0.55% | 100 nM -1.83% | 833.33 nM -0.53% | 10000 nM -1.4%

CCC(=O)O[C@]1(C(=O)COC(C)=O)CC[C@H]2[C@@H]3C[C@H](C)C4=CC(=O)C=C[C@]4(C)[C@H]3[C@@H](O)C[C@@]21C [methylprednisolone-aceponate]
inactive: 1 nM 1.61% | 8.33 nM 1% | 100 nM 0.19% | 833.33 nM 3.54% | 10000 nM 2.69%

CC(C)OC(=O)[C@H](C)N[P@@](=O)(OC[C@H]1O[C@@H](n2ccc(=O)[nH]c2=O)[C@](C)(F)[C@@H]1O)Oc1ccccc1
inactive: 1 nM 2.14% | 8.33 nM -0.76% | 100 nM -2.61% | 833.33 nM -0.19% | 10000 nM 0.32%

C[C@H](CCC(=O)O)[C@H]1CC[C@H]2[C@@H]3[C@@H](O)C[C@@H]4C[C@H](O)CC[C@]4(C)[C@H]3CC[C@]12C [ursodiol]
inactive: 1 nM 0.455% | 8.33 nM 1.77% | 100 nM 3.56% | 833.33 nM 1.38% | 10000 nM 0.145%

O=S(=O)(O)c1cc(O)ccc1O [etamsylate]
inactive: 1 nM 0.18% | 8.33 nM -1.16% | 100 nM -0.81% | 833.33 nM 0.23% | 10000 nM 1.8%

CC(=O)Nc1ccc(CC(=O)O)cc1 [actarit]
inactive: 1 nM 1.96% | 8.33 nM -0.52% | 100 nM 0.35% | 833.33 nM -0.15% | 10000 nM -0.41%

O=C(NS(=O)(=O)c1ccc(Br)s1)c1ccc(Cl)cc1Cl [tasisulam]
inactive: 1 nM -0.54% | 8.33 nM 5.25% | 100 nM 0.94% | 833.33 nM -0.93% | 10000 nM 4.37%

C=CC[N+]1([C@H]2C[C@H]3[C@@H]4CC[C@H]5C[C@H](O)[C@@H](N6CCOCC6)C[C@]5(C)[C@H]4CC[C@]3(C)[C@H]2OC(C)=O)CCCC1
inactive: 1 nM -0.55% | 8.33 nM -0.87% | 100 nM 2.36% | 833.33 nM 1.73% | 10000 nM 0.75%
